Experimental findings from paper PMC7862700, “An all-to-all approach to the identification of sequence-specific readers for epigenetic DNA modifications on cytosine” are described below.

Common to all, as to experiment: DAPPL (digital affinity profiling via proximity ligation, sequencing); 10 mM Tris-HCl pH 7.5, 50 mM NaCl, 1 mM DTT, 4% glycerol, room temperature, 30 min; GST-TFs on glutathione beads, 16-mer random dsDNA library, 0.1% formaldehyde crosslink after washing; high values mean tight binding
Details in all cases: protein: recombinant; tags: N-terminal GST; dsDNA, one strand shown

The target of experiment [1] is T1, ELK1 (Homo sapiens, UniProt P19419 1-428).
T1 sequence: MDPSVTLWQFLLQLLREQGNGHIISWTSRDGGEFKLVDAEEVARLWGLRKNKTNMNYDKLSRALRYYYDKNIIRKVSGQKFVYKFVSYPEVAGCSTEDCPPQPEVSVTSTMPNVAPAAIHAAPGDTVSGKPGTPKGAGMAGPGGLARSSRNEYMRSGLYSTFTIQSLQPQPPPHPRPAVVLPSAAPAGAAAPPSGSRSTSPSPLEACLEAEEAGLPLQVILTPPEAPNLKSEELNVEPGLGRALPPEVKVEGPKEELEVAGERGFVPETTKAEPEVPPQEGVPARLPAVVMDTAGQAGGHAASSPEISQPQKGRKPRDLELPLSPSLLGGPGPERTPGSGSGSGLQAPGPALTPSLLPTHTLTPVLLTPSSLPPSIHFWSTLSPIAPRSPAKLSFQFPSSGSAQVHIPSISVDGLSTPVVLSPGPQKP
In short, it runs like this: (§1)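 Binding signal is given per hexamer as its read frequency for a factor divided by its frequency in the tag-only sample. GST-fused human transcription factors were expressed in yeast, captured on glutathione beads, barcoded with DNA and pooled with that sample, then incubated with 200 nmole of a 16-mer random double-stranded DNA library in Tris/NaCl/DTT/glycerol buffer for 30 min at room temperature. The pools were then washed, crosslinked, proximity-ligated, amplified by PCR and sequenced on an Illumina NextSeq500.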

For experiment [2], the target named is SPI1 (Homo sapiens, UniProt P17947 1-270). In short, it runs like this: as §1
Experiment [3] concerns the target T2, ELK3 (Homo sapiens, UniProt P41970 1-407).
T2 sequence: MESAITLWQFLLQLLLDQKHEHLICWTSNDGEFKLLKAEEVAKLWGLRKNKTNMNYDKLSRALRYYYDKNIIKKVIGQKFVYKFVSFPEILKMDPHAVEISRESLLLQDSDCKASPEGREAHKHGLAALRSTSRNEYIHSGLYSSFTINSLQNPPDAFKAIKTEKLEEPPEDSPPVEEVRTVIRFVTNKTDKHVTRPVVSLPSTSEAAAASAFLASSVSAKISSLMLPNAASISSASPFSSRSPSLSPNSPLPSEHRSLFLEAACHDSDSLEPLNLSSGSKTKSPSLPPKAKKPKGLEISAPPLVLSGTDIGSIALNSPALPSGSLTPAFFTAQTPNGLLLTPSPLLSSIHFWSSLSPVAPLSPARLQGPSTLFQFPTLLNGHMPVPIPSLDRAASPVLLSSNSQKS
In outline:
as §1

The target of experiment [4] is T3, SPIC (Homo sapiens, UniProt Q8N5J4 1-248).
T3 sequence: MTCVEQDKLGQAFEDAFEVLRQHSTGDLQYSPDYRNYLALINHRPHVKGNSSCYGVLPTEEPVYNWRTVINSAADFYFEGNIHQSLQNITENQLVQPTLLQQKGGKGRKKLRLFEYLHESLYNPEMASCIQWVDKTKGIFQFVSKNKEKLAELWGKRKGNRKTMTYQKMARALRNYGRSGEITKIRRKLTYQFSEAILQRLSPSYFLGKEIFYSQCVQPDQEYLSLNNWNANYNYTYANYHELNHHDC
In outline:
as §1

Experiment [5] addresses ELF4 (Homo sapiens, UniProt Q99607 1-663). In outline: as §1
The target of experiment [6] is T4, ELF3 (Homo sapiens, UniProt P78545 1-371).
T4 sequence: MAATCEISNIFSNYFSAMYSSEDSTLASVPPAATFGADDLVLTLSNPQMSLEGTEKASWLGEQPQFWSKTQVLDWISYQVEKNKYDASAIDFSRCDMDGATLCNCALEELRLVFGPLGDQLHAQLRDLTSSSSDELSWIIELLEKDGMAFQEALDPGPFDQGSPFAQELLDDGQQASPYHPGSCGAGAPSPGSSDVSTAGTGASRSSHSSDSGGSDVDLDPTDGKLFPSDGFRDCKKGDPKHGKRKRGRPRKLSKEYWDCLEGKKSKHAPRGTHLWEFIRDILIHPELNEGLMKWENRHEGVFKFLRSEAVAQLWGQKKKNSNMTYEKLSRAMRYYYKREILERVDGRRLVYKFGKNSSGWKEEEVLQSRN
In outline:
as §1

The target of experiment [7] is SPIB (Homo sapiens, UniProt Q01892 1-262). In short, it runs like this:
as §1

For experiment [8], the target named is T5, GABPA (Homo sapiens, UniProt Q06546 1-454).
T5 sequence: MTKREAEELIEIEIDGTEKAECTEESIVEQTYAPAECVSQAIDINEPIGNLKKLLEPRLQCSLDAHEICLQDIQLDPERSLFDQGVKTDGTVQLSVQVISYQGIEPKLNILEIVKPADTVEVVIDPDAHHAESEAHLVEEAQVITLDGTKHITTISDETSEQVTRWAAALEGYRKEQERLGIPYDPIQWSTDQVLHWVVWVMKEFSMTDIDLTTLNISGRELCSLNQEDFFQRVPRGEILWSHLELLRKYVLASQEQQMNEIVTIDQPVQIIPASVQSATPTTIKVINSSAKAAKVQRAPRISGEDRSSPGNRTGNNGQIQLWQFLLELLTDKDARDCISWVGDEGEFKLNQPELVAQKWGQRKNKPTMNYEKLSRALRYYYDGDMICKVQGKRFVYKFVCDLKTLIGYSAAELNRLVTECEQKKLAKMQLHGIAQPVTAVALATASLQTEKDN
In short, it runs like this: as §1

The target of experiment [9] is ELF1 (Homo sapiens, UniProt P32519 1-619). In outline: as §1
Sequence of ELF1 (P32519 whole entry): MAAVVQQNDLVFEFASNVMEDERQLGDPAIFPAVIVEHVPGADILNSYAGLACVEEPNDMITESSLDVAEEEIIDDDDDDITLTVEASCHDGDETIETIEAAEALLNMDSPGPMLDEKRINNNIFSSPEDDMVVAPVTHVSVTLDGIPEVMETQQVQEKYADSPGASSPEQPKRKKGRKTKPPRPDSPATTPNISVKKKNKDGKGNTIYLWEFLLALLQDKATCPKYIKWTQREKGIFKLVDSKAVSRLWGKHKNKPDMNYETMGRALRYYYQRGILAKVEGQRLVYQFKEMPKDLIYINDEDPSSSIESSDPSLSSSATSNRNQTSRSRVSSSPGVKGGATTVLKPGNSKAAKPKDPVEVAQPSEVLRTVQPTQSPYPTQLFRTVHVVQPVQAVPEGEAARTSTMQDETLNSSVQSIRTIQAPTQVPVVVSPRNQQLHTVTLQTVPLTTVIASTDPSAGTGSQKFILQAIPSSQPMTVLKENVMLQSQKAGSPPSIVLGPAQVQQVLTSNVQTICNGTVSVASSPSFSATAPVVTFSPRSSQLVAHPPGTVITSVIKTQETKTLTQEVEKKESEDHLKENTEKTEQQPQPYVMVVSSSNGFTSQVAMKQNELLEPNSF
Experiment [10] deals with T6, EHF (Homo sapiens, UniProt Q9NZC4 1-300).
T6 sequence: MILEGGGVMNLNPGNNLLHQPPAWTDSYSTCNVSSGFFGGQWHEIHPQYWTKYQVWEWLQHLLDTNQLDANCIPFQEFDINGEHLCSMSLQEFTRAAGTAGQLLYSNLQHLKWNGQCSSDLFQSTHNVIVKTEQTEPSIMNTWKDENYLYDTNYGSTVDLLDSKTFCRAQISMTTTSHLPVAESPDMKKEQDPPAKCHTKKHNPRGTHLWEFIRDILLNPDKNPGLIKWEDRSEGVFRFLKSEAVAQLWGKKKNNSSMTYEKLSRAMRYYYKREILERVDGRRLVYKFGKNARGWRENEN
In outline:
as §1

Experiment [11] concerns the target T7, ETV2 (Homo sapiens, UniProt O00321 1-342).
T7 sequence: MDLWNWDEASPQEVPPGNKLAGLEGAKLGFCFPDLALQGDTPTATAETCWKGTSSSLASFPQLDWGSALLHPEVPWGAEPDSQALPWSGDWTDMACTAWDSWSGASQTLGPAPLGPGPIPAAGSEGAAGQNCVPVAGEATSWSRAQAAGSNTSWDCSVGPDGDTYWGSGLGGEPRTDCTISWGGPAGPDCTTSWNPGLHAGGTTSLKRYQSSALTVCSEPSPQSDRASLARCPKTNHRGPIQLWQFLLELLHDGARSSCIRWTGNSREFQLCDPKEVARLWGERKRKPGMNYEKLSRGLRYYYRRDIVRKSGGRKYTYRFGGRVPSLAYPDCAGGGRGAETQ
In outline:
as §1

Experiment [12] concerns the target ETV1 (Homo sapiens, UniProt P50549 1-477). In outline:
as §1

For experiment [13], the target named is T8, ERF (Homo sapiens, UniProt P50548 1-548).
T8 sequence: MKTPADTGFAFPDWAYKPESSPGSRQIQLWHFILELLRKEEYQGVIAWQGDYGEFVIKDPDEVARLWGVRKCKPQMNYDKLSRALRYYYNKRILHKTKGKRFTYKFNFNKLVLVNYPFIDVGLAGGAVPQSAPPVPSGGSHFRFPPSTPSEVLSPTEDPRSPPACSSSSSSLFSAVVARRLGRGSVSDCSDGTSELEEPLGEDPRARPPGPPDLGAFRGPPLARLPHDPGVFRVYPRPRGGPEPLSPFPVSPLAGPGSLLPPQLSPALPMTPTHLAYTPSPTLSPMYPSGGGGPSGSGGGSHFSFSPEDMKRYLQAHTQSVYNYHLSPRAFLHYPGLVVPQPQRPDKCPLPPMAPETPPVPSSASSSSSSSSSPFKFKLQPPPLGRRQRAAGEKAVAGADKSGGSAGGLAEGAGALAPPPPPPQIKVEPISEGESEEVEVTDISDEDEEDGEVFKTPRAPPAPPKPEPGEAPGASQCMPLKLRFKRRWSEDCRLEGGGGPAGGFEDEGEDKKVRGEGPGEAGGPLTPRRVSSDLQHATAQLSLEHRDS
In outline: as §1

Experiment [14] deals with T9, ETV3L (Homo sapiens, UniProt Q6ZN32 1-361).
T9 sequence: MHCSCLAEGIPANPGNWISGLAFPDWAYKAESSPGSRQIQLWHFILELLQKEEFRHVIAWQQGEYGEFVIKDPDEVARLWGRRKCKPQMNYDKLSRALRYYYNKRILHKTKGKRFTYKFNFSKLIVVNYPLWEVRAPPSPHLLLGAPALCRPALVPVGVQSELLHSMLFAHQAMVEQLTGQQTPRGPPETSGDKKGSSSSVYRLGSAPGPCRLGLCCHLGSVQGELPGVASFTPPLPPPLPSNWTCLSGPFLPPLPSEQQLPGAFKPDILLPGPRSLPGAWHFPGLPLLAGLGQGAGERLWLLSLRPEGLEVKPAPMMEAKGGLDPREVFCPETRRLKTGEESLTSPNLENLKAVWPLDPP
In short, it runs like this:
as §1

Experiment [15] concerns the target T10, ETS2 (Homo sapiens, UniProt P15036 1-469).
T10 sequence: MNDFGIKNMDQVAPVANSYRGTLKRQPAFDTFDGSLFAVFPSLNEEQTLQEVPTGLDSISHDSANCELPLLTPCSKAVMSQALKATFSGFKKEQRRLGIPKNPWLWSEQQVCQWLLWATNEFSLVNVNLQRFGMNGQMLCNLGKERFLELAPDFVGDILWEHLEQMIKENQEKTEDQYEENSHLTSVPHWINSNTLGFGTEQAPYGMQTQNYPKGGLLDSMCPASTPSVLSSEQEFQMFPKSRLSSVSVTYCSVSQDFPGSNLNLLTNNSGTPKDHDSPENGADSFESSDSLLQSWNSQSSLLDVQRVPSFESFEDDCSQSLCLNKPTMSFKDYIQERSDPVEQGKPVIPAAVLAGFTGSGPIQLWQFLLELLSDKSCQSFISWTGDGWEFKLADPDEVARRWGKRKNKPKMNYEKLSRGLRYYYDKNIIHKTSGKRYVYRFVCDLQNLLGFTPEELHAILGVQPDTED
In short, it runs like this:
as §1

Experiment [16] concerns the target T11, ETV3 (Homo sapiens, UniProt P41162-2 1-143).
T11 sequence: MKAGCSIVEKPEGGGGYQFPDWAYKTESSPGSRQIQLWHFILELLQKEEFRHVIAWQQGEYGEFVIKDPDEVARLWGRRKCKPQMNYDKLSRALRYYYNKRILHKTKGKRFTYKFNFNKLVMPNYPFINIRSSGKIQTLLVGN
In short, it runs like this:
as §1

Sequence of ELF4 (Q99607 whole entry): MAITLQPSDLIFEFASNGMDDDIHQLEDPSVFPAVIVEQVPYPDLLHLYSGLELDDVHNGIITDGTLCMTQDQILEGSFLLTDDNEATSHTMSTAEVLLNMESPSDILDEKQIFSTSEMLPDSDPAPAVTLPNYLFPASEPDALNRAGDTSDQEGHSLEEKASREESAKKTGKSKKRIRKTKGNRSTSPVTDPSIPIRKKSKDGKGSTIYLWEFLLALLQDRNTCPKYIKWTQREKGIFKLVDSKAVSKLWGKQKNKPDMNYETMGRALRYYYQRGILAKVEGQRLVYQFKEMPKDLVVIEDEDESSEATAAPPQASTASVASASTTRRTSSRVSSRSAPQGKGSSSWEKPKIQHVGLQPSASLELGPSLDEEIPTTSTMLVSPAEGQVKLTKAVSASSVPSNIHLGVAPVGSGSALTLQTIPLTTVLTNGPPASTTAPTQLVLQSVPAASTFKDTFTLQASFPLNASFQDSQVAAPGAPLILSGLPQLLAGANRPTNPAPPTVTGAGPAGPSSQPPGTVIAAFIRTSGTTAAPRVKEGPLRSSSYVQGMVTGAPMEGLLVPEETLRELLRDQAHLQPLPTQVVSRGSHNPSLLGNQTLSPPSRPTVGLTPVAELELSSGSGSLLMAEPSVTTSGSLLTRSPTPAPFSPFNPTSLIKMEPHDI
Sequence of SPIB (Q01892 whole entry): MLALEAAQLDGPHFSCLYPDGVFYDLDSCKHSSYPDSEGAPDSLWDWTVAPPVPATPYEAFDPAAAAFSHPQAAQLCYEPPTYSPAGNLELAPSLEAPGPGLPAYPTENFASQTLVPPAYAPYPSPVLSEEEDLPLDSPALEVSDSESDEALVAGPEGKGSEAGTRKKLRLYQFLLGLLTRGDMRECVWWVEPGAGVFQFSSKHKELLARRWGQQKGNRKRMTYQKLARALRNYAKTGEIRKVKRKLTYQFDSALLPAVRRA
Sequence of ETV1 (P50549 whole entry): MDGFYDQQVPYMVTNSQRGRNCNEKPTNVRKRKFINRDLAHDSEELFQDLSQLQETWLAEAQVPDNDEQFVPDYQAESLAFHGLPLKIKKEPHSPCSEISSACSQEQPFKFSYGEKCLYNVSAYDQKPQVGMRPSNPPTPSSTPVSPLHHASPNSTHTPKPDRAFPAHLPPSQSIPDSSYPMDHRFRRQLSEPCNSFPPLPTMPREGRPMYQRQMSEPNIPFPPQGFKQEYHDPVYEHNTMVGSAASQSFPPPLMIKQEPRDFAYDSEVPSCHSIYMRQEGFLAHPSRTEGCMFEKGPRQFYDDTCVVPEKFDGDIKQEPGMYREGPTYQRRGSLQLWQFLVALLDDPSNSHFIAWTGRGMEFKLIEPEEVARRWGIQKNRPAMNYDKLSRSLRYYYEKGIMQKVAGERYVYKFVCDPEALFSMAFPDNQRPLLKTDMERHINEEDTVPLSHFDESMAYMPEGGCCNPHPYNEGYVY

ACATGA: the binding signal is 1.01 fold enrichment (6-mer frequency, TF over GST control) in experiment [1]; 1.01 fold enrichment (6-mer frequency, TF over GST control) in experiment [2]; 1.07 fold enrichment (6-mer frequency, TF over GST control) in experiment [3]; 1.02 fold enrichment (6-mer frequency, TF over GST control) in experiment [4]; 1.04 fold enrichment (6-mer frequency, TF over GST control) in experiment [5]; 1.03 fold enrichment (6-mer frequency, TF over GST control) in experiment [6].
Turning to GCATGC, the binding signal in experiment [4] was 1.07 fold enrichment (6-mer frequency, TF over GST control).
On to TGCAGA, for which the binding signal in experiment [7] was 1.03 fold enrichment (6-mer frequency, TF over GST control); in experiment [4], 1.06 fold enrichment (6-mer frequency, TF over GST control); in [5] it was 1 fold enrichment (6-mer frequency, TF over GST control).
For the sequence CAGCTC, the binding signal was 1.01 fold enrichment (6-mer frequency, TF over GST control) in experiment [8]; 1.06 fold enrichment (6-mer frequency, TF over GST control) in [9]; 1.01 fold enrichment (6-mer frequency, TF over GST control) in experiment [10]; 1.01 fold enrichment (6-mer frequency, TF over GST control) in experiment [7]; 1.06 fold enrichment (6-mer frequency, TF over GST control) in experiment [4]; 1.05 fold enrichment (6-mer frequency, TF over GST control) in [5]. The binding signal in experiment [11] was 1.02 fold enrichment (6-mer frequency, TF over GST control); in experiment [6], 1.04 fold enrichment (6-mer frequency, TF over GST control); in [12], 1.08 fold enrichment (6-mer frequency, TF over GST control); in experiment [13], 1.05 fold enrichment (6-mer frequency, TF over GST control); in experiment [14] it was 1.11 fold enrichment (6-mer frequency, TF over GST control); in [15], 1.06 fold enrichment (6-mer frequency, TF over GST control). In addition, the binding signal in experiment [16] was 1 fold enrichment (6-mer frequency, TF over GST control).
